Experimental data taken from PubChem BioAssay (NCI).
This is part of a sample that, as a whole, favours compounds with a hit. Of some 83,000 tested, about 20% had one in any assay.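 A percent growth of 40 corresponds to 60% growth inhibition; 0 means no net growth; -100 means all cells died. Active threshold: below 10.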 A number with no mark means an inactive call. The source made the active and inactive calls.

What was measured:
Experiment in all cases: NCI-60 one-dose screen, 48 h (100 = growth as untreated, 0 = no growth, -100 = all killed)
SK-MEL-2 melanoma = conditions: 10 µM
EKVX NSCLC = conditions: 10 µM unless noted
SN12C renal = conditions: 10 µM unless noted
UO-31 renal = conditions: 10 µM unless noted
TK-10 renal = conditions: 10 µM unless noted
ACHN renal = conditions: 10 µM unless noted
CAKI-1 renal = conditions: 10 µM unless noted
CCRF-CEM leukemia = conditions: 10 µM unless noted
MOLT-4 leukemia = conditions: 10 µM unless noted
A498 renal = conditions: 10 µM unless noted

Structure (SMILES) | growth (SK-MEL-2 melanoma) | growth (EKVX NSCLC) | growth (SN12C renal) | growth (UO-31 renal) | growth (TK-10 renal) | growth (ACHN renal) | growth (CAKI-1 renal) | growth (CCRF-CEM leukemia) | growth (MOLT-4 leukemia) | growth (A498 renal)
COc1ccc(CCCc2c3[n+](cc4c(OC)c(OC)ccc24)CCc2cc4c(cc2-3)OCO4)cc1 | 60.1% | 78.3% | 69% | 93.2% | 66.4% | 96.2% | 98.3% | 64.7% | 76.8% | –
N#Cc1c(C(F)(F)F)cc(Nc2ccc3nc(NCCN4CCCC4)oc3c2)n2c1nc1ccccc12 | 83.8% | 73.6% | 55.6% | 66.6% | 79.5% | 83% | 74.1% | 11% | 56.7% | 52.8%
COc1cnc2c(c1)C(=O)c1c-2n(CCCN2CCOCC2)c(=O)c2cc(Cl)ccc12 | 92.1% | 54.2% | 21.6% | 13.8% | 83.1% | 6.75% (active) | 18.3% | 1.33% (active) | -17.8% (active) | -2.15% (active)
CCc1nc2cc(/C=C/C(=O)NO)ccc2c(=O)n1CCc1ccc(F)cc1 | 49.1% | 38.5% | 0.812% (active) | -15.5% (active) | -12.3% (active) | -26.5% (active) | 0.0916% (active) | 2.06% (active) | -3.04% (active) | -26.2% (active)
C=C1C(=O)O[C@H]2[C@H]1CC/C(Cn1cc(-c3cc(C)c(C)cc3C)nn1)=C\CC[C@@]1(C)O[C@@H]21 | -12.9% (active) | -79.9% (active) | -34.6% (active) | -98.3% (active) | -98.9% (active) | -86.7% (active) | -93.7% (active) | -13.8% (active) | -19.2% (active) | –
COc1cnc2c(c1)C(=O)c1c-2n(CCCN2CCC(O)CC2)c(=O)c2cc(Cl)ccc12 | 107% | 67.7% | 30.5% | 15% | 82.8% | 8.76% (active) | 20.1% | 0.479% (active) | -7.04% (active) | -3% (active)
COC(=O)CC[C@@H](C)[C@H]1CC[C@H]2C3CC[C@@H]4C[C@@H]5CC[C@]4(C)[C@@]3(O5)[C@H](Br)[C@@H](Br)[C@]12C (stereo partly specified) | 93% | 84.8% | 98.1% | 93.7% | 97.7% | 96.8% | 80.3% | 95.6% | 76% | –
CCc1nc2cc(/C=C/C(=O)NO)c(F)cc2c(=O)n1CCc1ccccc1 | 35% | 20.6% | 3.45% (active) | -28.7% (active) | -5.84% (active) | 1.28% (active) | -1.21% (active) | 2.77% (active) | -2.57% (active) | -16.5% (active)
C=C1C(=O)O[C@H]2[C@H]1CC/C(CNC(=O)c1cc3cc(OC)ccc3[nH]1)=C\CC[C@@]1(C)O[C@@H]21 | -42.7% (active) | -55.9% (active) | -38.5% (active) | -75.8% (active) | -83% (active) | -76.2% (active) | -74.1% (active) | -19.3% (active) | -31% (active) | –
O=C(NO)c1ccc(Cn2c(=O)n(CCc3ccccc3)c(=O)c3ccccc32)cc1 | 45.7% | 38.8% | 38.5% | 17.3% | 43.4% | 25.8% | 27.2% | 4.6% (active) | 3.88% (active) | 12.7%
CC(N)C(Cc1ccc(Cl)cc1)c1ccc(Cl)cc1 (stereo unspecified) | -58% (active) | 83.7% | 87% | 55.8% | 45.5% | 80.5% | 59.6% | 65.6% | 34.9% | –
COc1ccc(C2CC(=O)c3c(O)c(OC)c(OC)c(OC)c3O2)c(O)c1 (stereo unspecified) | 52% | 48.4% | 47.4% | 54.2% | 73.1% | 44.3% | 41.1% | 25.5% | 22.6% | –
C=C1[C@@H](O)C[C@H]2C(C)(C)C[C@H](Cl)C[C@]2(C)[C@H]1C[C@H](O)[C@H]1CC(=O)NC1=O | -70.4% (active) | -25.1% (active) | -28.9% (active) | -26.1% (active) | -18.6% (active) | -26.2% (active) | 1.87% (active) | 0.532% (active) | -11.2% (active) | -76% (active)
CC1(/C=N/NC(N)=S)NC(=O)NC1=O (stereo unspecified) | 105% | 99.1% | 95.5% | 96.5% | 96.5% | 108% | 96.7% | 100% | 82% | –
COC(=O)[C@]12CC[C@@H](C)[C@H](C)[C@@H]1C1=CC[C@@H]3[C@@]4(C)C(C#N)=CC(C)=C4CC[C@@]3(C)[C@]1(C)CC2 | 82.9% | 92.8% | 93.3% | 84.8% | 99.2% | 79% | 76.8% | 16% | 78.8% | –
COc1ccc2c(CCC(c3ccccc3)c3ccccc3)c3[n+](cc2c1OC)CCc1cc2c(cc1-3)OCO2 | -15% (active) | 24.7% | 0.0445% (active) | 45.6% | 8.09% (active) | 23.4% | 60.2% | 6.45% (active) | -10.1% (active) | –
CCN(CCN(C)C)C(=O)CNCc1cc(C(N)=O)ccn1 | 94.8% | 104% | 98.8% | 93.2% | 96.4% | 108% | 105% | 93.6% | 99.8% | –
Cc1ccccc1Nc1nc2nonc2nc1Nc1cccc(C)c1C | 24.9% | 27.2% | 44.3% | 51.4% | 56.4% | 52.6% | 48.9% | 50.6% | 53.5% | –
CCCCCCCC(=O)SCC/C=C/[C@@H]1CC(=O)NCc2cc(ccn2)C2=N[C@@](C)(CS2)C(=O)N[C@@H](C(C)C)C(=O)O1 | -2.2% (active) | 19.9% | 21.9% | -10.5% (active) | -15.6% (active) | -17.2% (active) | -54.4% (active) | 39% | 12.8% | –
COc1ccc2c(CCCc3ccc(Cl)cc3Cl)c3[n+](cc2c1OC)CCc1cc2c(cc1-3)OCO2 | -22.8% (active) | 23.1% | -24.9% (active) | 25.4% | 0.636% (active) | 21.9% | 71.9% | 5.42% (active) | -9.91% (active) | –
NC(=O)N1N=C(c2ccc(Cl)cc2)CC1c1cn(-c2ccccc2)nc1-c1ccc(Cl)cc1 (stereo unspecified) | 74.3% | 58.1% | 61.9% | 21.5% | 43.2% | 26.1% | 67.7% | 85.2% | 62.9% | 71.1%
COc1ccc(OC)c(NC2=C(SCCc3ccccc3)C(=O)c3ccccc3C2=O)c1 | 73.2% | 77.3% | 91.2% | 61.6% | 110% | 77.2% | 63.7% | 122% | 80.4% | –
Nc1c(C(=O)c2ccccc2)sc2nc(-c3cccs3)cc(-c3cccs3)c12 | 40.9% | 62.2% | 59.5% | 60.5% | 81.6% | 55.7% | 50.5% | 40.1% | 44.8% | –
NS(=O)(=O)c1ccc(CCN2C(=O)/C(=C\c3ccc(Cl)cc3)C=C2c2ccc3ccccc3c2)cc1 | 106% | 89.4% | 94% | 78.4% | 95.5% | 90% | 82.4% | 106% | 86.3% | –
Cc1cccc(NC(=O)[C@@H]2c3ccccc3C(=O)N(c3ccc(Cl)cc3)[C@H]2c2ccc(Cl)cc2)n1 | 56.6% | 37.2% | 66.5% | 37.6% | 69.6% | 52% | 55.6% | 73.2% | 35.9% | –
CC1(C=O)NC(=O)NC1=O (stereo unspecified) | 106% | 99.6% | 97.8% | 96% | 100% | 104% | 98.6% | 95.7% | 89.9% | –
Cc1cc(O)c2c(c1)C1OC(=O)CCCCCN1C1=C2C(=O)c2cccc(OC3CC(O)C(O)C(C)O3)c2C1=O (stereo unspecified) | 46.4% | 97% | 66.3% | 99.9% | 142% | 69.1% | 96.9% | 57.8% | 63.3% | –
OCCNC(=S)Nc1ccc(-c2nc(N3C[C@H]4CC[C@@H](C3)O4)c3cccn3n2)cc1 | -21.5% (active) | 1.72% (active) | 2.32% (active) | -13.8% (active) | -28.2% (active) | 6.16% (active) | 6.32% (active) | 18.9% | 16.7% | -37.5% (active)
